From ChEMBL document CHEMBL4888484, “Replenishing the malaria drug discovery pipeline: Screening and hit evaluation of the MMV Hit Generation Library 1 (HGL1) against asexual blood stage Plasmodium falciparum ,using a nano luciferase reporter read-out” (2022)
Among all 150,000 compounds or so, about 540 (0.36%) showed an effect of 50% or more. Shown is part of a subset that was picked to be rich in strong results.

The compounds below were run on Plasmodium falciparum (assay: Primary screen in NF54 nanoGlo assay, in single point, at 2uM, 72h; a lower Z score goes with more inhibition). Settings: timepoint 72 hour.
Type: functional, Erythrocyte

SMILES | % Inhibition [%] | Z score
CNCCc1c(-c2ccccc2)[nH]n(-c2ccccc2)c1=O | 82 | -6.33
COCC(O)CN1CCC(NC2CCCc3cc(F)ccc32)CC1 (stereo not drawn) | 1 | -0.12
COc1ccc(-c2cc(C(F)(F)F)nc(-n3nc(-c4cccc(C)c4)c(C)c3-c3cccc(C)c3)n2)cc1 | -7 | 1.42
CC(C)COC(=O)c1nc2ccccc2nc1Nc1ccc2c(c1)OCCO2 | 8 | -0.98
NC(=O)[C@@H]1CCCN1S(=O)(=O)c1ccc2c(c1)CCC(=O)N2 | -13 | 1.82
CO[C@@H]1CO[C@H]2[C@@H]1OC[C@@H]2Nc1nccc(-c2ccc3c(c2)OCO3)n1 | -2 | 0.19
N#Cc1nc2c(C#N)c(N)n(CCc3ccccc3)c2nc1C#N | 88 | -11.87
CC1(C)C(CNC(=O)CCn2cc(C(N)=O)c(=O)[nH]c2=O)C1(C)C | 19 | -2.23
CCNC(=O)N1CC[C@H](Oc2ccc3ccccc3n2)C1 | 57 | -3
Cc1ccc(N2CCOCC2)c(NC(=O)C2CCCCC2)c1 | -1 | 0.12
CCNC(=O)N[C@H]1CCN(C2CCCCCC2)C1 | 1 | -0.09
O=C(Nc1cccc(CNc2nc3ccccc3o2)c1)c1ccccn1 | -13 | 1.61
CC1CC(N2CCCC(n3cnc4ccccc43)C2)CN1C (stereo not drawn) | -5 | 0.43
CCCCN(C1CCCCCC1)S(=O)(=O)N1CCC[C@@H]1COC | 3 | -0.54
COc1ccc(-c2oc(C)c(C)[n+]2[O-])cc1OC | 71 | 0.43
Cc1ccc(Nc2nc(N)nc(Cn3cnc(C)c3C)n2)cc1 | -3 | 0.51
CCOC(=O)Nc1nc(C)c(-c2nc3ccccc3c(=O)n2-c2ccc(OC)cc2)s1 | 37 | 0.52
CC(C)=CC1C(C(=O)N(C)CC2COc3ccccc3O2)C1(C)C (stereo not drawn) | -4 | 0.45
CC(C)c1cc(=O)[nH]c(-n2nc(C3CC3)cc2NC(=O)COc2ccc3ccccc3c2)n1 | 54 | -12.73
Cn1cc(N2C[C@@H](C(=O)NCC=Cc3cccnc3)CCC2=O)cn1 | -4 | 0.63
CC(C)CC[C@@H](CCNCc1ccccn1)c1ccc(Cl)cc1 | 25 | -3.14
Cn1c(=O)c2c(-c3ccc(Cl)cc3)n(-c3cccc4cccc(N)c34)cc2n(C)c1=O | 96 | -11.21
Cc1nc(NC(=O)CC2=CCCCC2)n(C)n1 | 5 | -0.53
O=C(NC1=NN2C(=NC(c3ccc(Cl)cc3)=C[C@H]2c2ccc(F)cc2)N1)c1ccc(Cl)cc1 | 48 | -9.04
O=C(Nc1onc2c1CCC2)c1ccc2ncsc2c1 | 0 | 0.01

SMILES | % Inhibition [%] | Z score
CC1(C)NC(=O)N(CC(=O)N2CCC[C@H]2c2ccc3c(c2)OCCCO3)C1=O | -13 | 1.7
O=C(NCC[C@H]1CCOC1)c1ccc(-c2ccc3cc[nH]c(=O)c3c2)cc1 | -14 | 1.37
Cc1cnc(=O)n(CC(=O)N2CCN(c3ccccc3F)CC2)c1 | -1 | 0.07
Cc1ccccc1C(=O)Cc1ncc[nH]1 | 87 | -5.77
O=C(Nc1cccc2c1CCCC2)c1cccc(S(=O)(=O)N2CCCCC2)c1 | -16 | 1.73
CCc1cccc(C)c1NC(=O)Cn1cc(-c2ccccc2)c2ncn(CC)c(=O)c21 | 4 | -0.57
CCC1=C(c2ccc(C)cc2)S(=O)(=O)N=C1N1CCC(C(=O)NC2CCC(C)CC2)CC1 (stereo not drawn) | -12 | 1.49
O=C(COc1ccc(Cl)cc1)NC1CCN(Cc2ccccc2)CC1 | -10 | 0.93
COCCNC(=O)c1coc(CN2C(=O)COc3ccc(C(=O)COc4ccccc4)cc32)n1 | -6 | 0.84
COc1ccc(F)cc1S(=O)(=O)N1CCn2c(nn(C)c2=O)C1 | -13 | 2.3
CCc1cccc2c(C3=CCN(C(=O)Nc4cn[nH]c4)CC3)c[nH]c12 | -8 | 1.44
CCOC(=O)c1cn(CC2CCCCC2)c2nc(C)ccc2c1=O | 23 | -2.66
Cn1cc(C(=O)N[C@H]2CCN(c3ccc(F)c(Cl)c3)C2)cn1 | -3 | 0.57
OCC1(CN2CCCC2)CCN(Cc2ccc(Cl)cc2)CC1 | 2 | -0.36
OCc1ccnc(-c2cc(O)cc(CC[C@H]3CCCCN3)c2)c1 | -3 | 0.48
Fc1ccc([C@@H]2CCN2CCn2cc(Cl)cn2)cc1 | 12 | -1.59
COc1cccc(-c2nsc(C(=O)NCc3cccs3)c2N)c1 | 18 | -2.8
CC1(C(=O)N2CC3CCCCC3C2)CCCC1 (stereo not drawn) | -24 | 2.4
Cc1cccc(CN2CCC[C@@](O)(CN3CCN(CC4CC4)CC3)C2=O)c1 | -10 | 1.1
CCN(C(C)=O)c1nc2ccccc2n(CC(=O)Nc2cccc(C(C)=O)c2)c1=O | -6 | 0.97
CC(C)Oc1ccccc1[C@H]1Nc2ccccc2C(c2ccccc2)(c2ccccc2)O1 | -1 | 0.21
COc1cc(CNCCN2CCOCC2)ccc1OCc1cccc(C)c1 | 42 | -5.6
CC(C)(C)C1CCC(O)(CNC(=O)NC2CCC(O)CC2)CC1 (stereo not drawn) | 0 | -0.1
CCc1noc(Cc2c(C)nn(-c3ccccc3)c2C)n1 | -5 | 0.89
